Screen size: about 310,000 compounds; about 2,200 (0.71%) showed an effect of 50% or more. Effects have a minus sign here. This excerpt belongs to a sample that is enriched for strong results.
molecular target: human ether-à-go-go-related gene (hERG) potassium channel (human, UniProt Q12809); experiment: primary screen, population patch clamp on CHO cells stably expressing hERG; higher = less effect of the substance
Sequence (Q12809 whole entry, looked up): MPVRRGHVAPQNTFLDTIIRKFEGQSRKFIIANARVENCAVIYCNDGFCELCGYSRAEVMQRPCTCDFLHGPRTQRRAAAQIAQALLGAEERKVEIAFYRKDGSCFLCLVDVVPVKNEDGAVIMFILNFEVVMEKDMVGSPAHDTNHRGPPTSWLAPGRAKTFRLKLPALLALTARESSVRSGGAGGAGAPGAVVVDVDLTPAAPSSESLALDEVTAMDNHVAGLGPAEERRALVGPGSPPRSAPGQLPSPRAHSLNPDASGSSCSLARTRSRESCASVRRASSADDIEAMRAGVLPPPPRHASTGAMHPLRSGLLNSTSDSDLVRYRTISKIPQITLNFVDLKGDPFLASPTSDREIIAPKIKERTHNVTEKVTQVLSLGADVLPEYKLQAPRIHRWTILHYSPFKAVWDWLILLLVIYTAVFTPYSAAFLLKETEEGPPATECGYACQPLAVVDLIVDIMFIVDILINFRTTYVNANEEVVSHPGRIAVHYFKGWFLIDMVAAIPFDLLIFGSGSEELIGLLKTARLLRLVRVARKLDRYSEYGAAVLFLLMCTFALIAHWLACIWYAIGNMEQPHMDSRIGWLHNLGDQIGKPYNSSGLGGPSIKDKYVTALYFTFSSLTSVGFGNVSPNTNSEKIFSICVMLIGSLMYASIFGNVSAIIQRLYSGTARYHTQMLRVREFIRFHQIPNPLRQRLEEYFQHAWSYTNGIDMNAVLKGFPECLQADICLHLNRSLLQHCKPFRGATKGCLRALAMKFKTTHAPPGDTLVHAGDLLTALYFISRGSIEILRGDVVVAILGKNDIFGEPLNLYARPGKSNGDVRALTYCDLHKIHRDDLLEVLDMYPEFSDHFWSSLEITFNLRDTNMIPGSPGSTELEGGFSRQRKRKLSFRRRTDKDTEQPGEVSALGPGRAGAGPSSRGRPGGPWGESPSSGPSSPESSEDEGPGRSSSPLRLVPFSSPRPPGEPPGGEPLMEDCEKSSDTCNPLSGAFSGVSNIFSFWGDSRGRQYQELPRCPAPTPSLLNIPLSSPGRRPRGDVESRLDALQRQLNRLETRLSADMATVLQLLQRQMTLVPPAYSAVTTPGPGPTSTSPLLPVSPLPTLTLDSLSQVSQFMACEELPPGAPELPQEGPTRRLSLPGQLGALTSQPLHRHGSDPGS

Row | SMILES | hERG current change (%, negative = inhibition) at 1uM [%]
1 | COc1ccc(/C=N/Nc2ccc(C(F)(F)F)cc2[N+](=O)[O-])cc1O | 3.36
2 | CN(C)Cc1ccc(-c2nc3cccc4c3n2CCNC4=O)cc1 | -0.249
3 | CCCCNC(=O)C1CCCN(S(=O)(=O)c2ccc(S(=O)(=O)NCC(C)C)cc2)C1 (centres unmarked) | -3.36
4 | O=C(COC(=O)C1CCN(C(=O)c2ccc(Cl)cc2)CC1)Nc1ccccc1F | -11.5
5 | O=C(Nc1cnn(Cc2ccc(Cl)cc2)c1)C1CCCC1 | -7.77
6 | COc1ccc(CCN2CC(C(=O)N(C)Cc3ccccc3OC)CCC2=O)cc1 (centres unmarked) | 26.7
7 | Cl.c1ccc2c(c1)N1CCN=C1N2CCN1CCCCC1 | 3.76
8 | O=C(Nc1ccc2c(c1)OCO2)C1CCN(C(=O)c2ccc(Br)cc2)CC1 | -42.3
9 | CCN1CCN(c2ccc(S(=O)(=O)N3CCCCC3)cc2NC(=O)c2cc3ccccc3o2)CC1 | 0.811
10 | CC(=O)NCCOc1ccc(C(=O)O)cc1 | 6.2
11 | O=[N+]([O-])c1ccc(NC2CCN(Cc3ccccc3)CC2)c([N+](=O)[O-])c1 | -60
12 | CC1CN(S(=O)(=O)c2ccc(C(=O)NCCCn3ccnc3)cc2)CC(C)O1 (centres unmarked) | 11.7
13 | O=C(NCCCO)c1ccc2[nH]c3ccccc3c2c1 | 13.4
14 | COc1ccc(C(=O)Nc2nnc(-c3cccs3)s2)cc1 | 18.6
15 | NC(=O)CCCn1c(C(=O)c2ccc(Cl)cc2)c2ccc(C(F)(F)F)cc2[n+]1[O-] | -80.1
16 | CCCCC(=O)O[C@]1(C(=O)CO)CC[C@H]2[C@@H]3CCC4=CC(=O)CC[C@]4(C)[C@H]3[C@@H](O)C[C@@]21C | 11.4
17 | Cc1c(C(=O)N2CCN(CCc3ccccn3)CC2)oc2ccc(Cl)cc12 | -84.6
18 | O=C(C[n+]1cc(-c2ccc(Cl)cc2)n2c1CCCCC2)c1ccccc1.[Br-] | -2.53
19 | Cc1ccc(C(=O)N/C(=C\c2cccs2)C(=O)N2CCN(C)CC2)cc1C | -77.2
20 | O=C(c1cc(-c2ccncc2)nc2ccc(Br)cc12)N1CCN(c2ccccn2)CC1 | -9.18
21 | OC(COc1ccc(F)cc1)CN1CCN(CC(O)COc2ccc(F)cc2)CC1 (centres unmarked) | -51.1
22 | Cc1cc(S(=O)(=O)Nc2ccc(C(=O)NCCCN3CCOCC3)cc2)ccc1F | 19.8

Row | SMILES | hERG current change (%, negative = inhibition) at 1uM [%]
23 | CCN1CCCC1Cn1cnc2c([nH]c3ccc(Cl)cc32)c1=O (centres unmarked) | -69.4
24 | COc1nc(-c2ccccc2)ccc1-c1noc(COc2ccccc2)n1 | 17.7
25 | O=C(C1COc2ccccc2O1)N1CCN(c2ccc(F)cc2)CC1 (centres unmarked) | -9.29
26 | C=CCn1c(SCC(=O)Nc2ccc(C(=O)OCC)cc2)nnc1-c1cccs1 | 12.3
27 | O=C(NCc1ccco1)c1ccc2c(=O)n(CC3CCCO3)c(=S)[nH]c2c1 (centres unmarked) | 4.98
28 | Cc1cc[n+](CC(=O)Nc2cc(C(F)(F)F)ccc2Cl)cc1.[Cl-] | 5.29
29 | COc1cccc(NC(=O)C(Sc2nc3ccccc3c(=O)n2CC(C)C)c2ccccc2)c1 (centres unmarked) | 6.46
30 | C/C(N)=C(/C#N)C(=O)CSc1nc2ccc(C)cc2[nH]1 | 11
31 | O=C(C1CCCCC1)N1CCN(c2ccnc3cc(Cl)ccc23)CC1 | -27.1
32 | COc1cc(C(CCN2CCCC2)c2c(OC)cc(OC)c3c(-c4ccccc4)cc(=O)oc23)cc(OC)c1OC (centres unmarked) | -10.9
33 | CC[C@H]1CN(C)C[C@@]2(C(=O)OC)Cc3c([nH]c4ccccc34)C(=O)C[C@@H]12 | 10.5
34 | Cc1c(C)c2cc(Cl)c(O)c(CN(C)C)c2oc1=O | 15.4
35 | O=C(Cc1ccc(Cl)c(Cl)c1)Nc1ccc2[nH]c(=O)[nH]c2c1 | 4.75
36 | Cc1ccc(Cl)c2sc(N3CCN(C(=O)c4ccco4)CC3)nc12 | -0.903
37 | CN1CCN(c2ccc([N+](=O)[O-])cc2C(=O)c2ccccc2)CC1 | -17.5
38 | CCC1C(=O)CC(c2ccccc2)NC1c1ccccc1 (centres unmarked) | 5.67
39 | COc1ccc(C(=O)N/N=C/c2cc(Br)ccc2O)cc1OC | 14.7
40 | CCC(C)(C)C1CCc2[nH]nc(C(=O)O)c2C1 (centres unmarked) | 11.9
41 | Cc1cc(C)n(-c2nc(C)nc(NCc3ccccc3)n2)n1 | -61.6
42 | COc1ccc(NC(=O)CN2CCN(CC(=O)Nc3ccccc3F)CC2)c(OC)c1 | -19.6
43 | COC(=O)c1ccc(CN2CCC(Oc3ccc(C(=O)N4CCCCC4)cc3)CC2)cc1 | -11.3
44 | CCCCn1c(=N)n(CC(O)c2ccccc2)c2ccccc21.Cl (centres unmarked) | -36.7

Row | SMILES | hERG current change (%, negative = inhibition) at 1uM [%]
45 | O=C(COC(=O)c1c[nH]c2ccccc12)Nc1ccc(F)cc1 | -1.51
46 | Cc1cc(N2CCN(S(=O)(=O)c3ccc(Cl)c(Cl)c3)CC2)c2ccccc2n1 | 4.58
47 | O=C(COC(=O)/C=C/c1ccccc1F)Nc1nnc(-c2ccccc2)o1 | 7.16
48 | Cc1ccc2[nH]c(=O)c(CN(CCCN(C)C)C(=O)Nc3ccc(F)cc3)cc2c1 | -37
49 | N#Cc1ccc(-c2ccc(OCC3CNC(=O)O3)cc2)cc1 (centres unmarked) | 8.74
50 | O=C(OCc1cc(=O)n2c(n1)sc1ccccc12)c1ccc(O)cc1O | 7.81
51 | Cc1ccccc1C(=O)Nc1ccnn1C1CCN(Cc2cnn(C(C)C)c2)CC1 | -27.3
52 | O=C(CSc1nnc(-c2ccco2)n1Cc1ccccc1)c1ccccc1 | 8.89
53 | O=C(CSc1nc2c(cnn2-c2ccc(F)cc2)c(=O)[nH]1)N1CCCCCC1 | 11
54 | Cc1cc(C(=O)N2CCCC(N3CCN(c4ccccc4C)CC3)C2)n(C)n1 (centres unmarked) | -87.7
55 | C=C(C)Cn1c(SCC#N)nc2ccccc2c1=O | 3.85
56 | CN1C2CCC1CC(NC(=O)c1ccc([N+](=O)[O-])cc1)C2 (centres unmarked) | 12.1
57 | COc1ccc(Nc2nc(N)nc(CN3CCC(C)CC3)n2)cc1 | -50.7
58 | N=c1c2c(ncn1Cc1ccco1)Oc1c(ccc3ccccc13)C2c1ccccc1 (centres unmarked) | 1.59
59 | COc1cc(-c2nc3n(n2)C(c2ccncc2)C2=C(CCCC2=O)N3)cc(OC)c1OC (centres unmarked) | 26
60 | Cc1cc(C(=O)NC2CC(C)(C)Cc3c2cnn3-c2cccc(F)c2)nn1C (centres unmarked) | 9.79
61 | Nc1c(-c2ccccc2)nc(Cl)nc1-c1ccccc1 | 13.2
62 | CCOc1ccccc1N1CCN(C(=O)c2cc(-c3cc(OC)ccc3OC)nc3ccccc23)CC1 | 8.96
63 | COc1ccc(CN2CCC(C(=O)Nc3ccc(Oc4ccccc4)nc3)CC2)cc1F | -37.8
64 | O=C(CNC(=O)c1ccccc1O)N/N=C/c1ccccn1 | 4.2
65 | O=C(O)c1ccc(S(=O)(=O)NC2CCCCCC2)cc1 | 13.5
66 | COC(=O)Nc1ccc(S(=O)(=O)N2CCCC(C(=O)N3CCN(C)CC3)C2)cc1 (centres unmarked) | 7.31

Row | SMILES | hERG current change (%, negative = inhibition) at 1uM [%]
67 | O=C(Nc1ccnn1C1CCN(Cc2ccccc2F)CC1)C1CCCC1 | -6.15
68 | Cc1oc(-c2ccc(Cl)cc2)nc1CN1CCCC(C(=O)NCc2ccccn2)C1 (centres unmarked) | -44.2
69 | CN(C)C1(CNC(=O)c2ccc(NS(=O)(=O)c3ccc(Cl)c(Cl)c3)cc2)CCCCC1 | -50.9
70 | CCN1CCN(c2nc(Nc3ccc(OC)cc3)nc(N)c2[N+](=O)[O-])CC1 | 1.06
71 | Cc1nonc1OCCN1CCN(c2ccc([N+](=O)[O-])cc2)CC1 | -100
72 | O=C(CN(C1CCCCC1)S(=O)(=O)c1ccccc1)NCc1cccnc1 | 5.52
73 | COc1ccc2c(c1)c(=O)c(C(=O)c1ccccc1)cn2Cc1ccccc1 | -21.1
74 | C/C(N)=C(/C#N)C(=O)CSc1nc2ccccc2[nH]1 | 5.05
75 | C[n+]1c2n(c3ccccc31)N=C(c1ccc(Br)cc1)CS2.[Br-] | -53.1
76 | O=[N+]([O-])c1ccccc1S(=O)(=O)N1CCN(C2CCN(Cc3ccccc3)CC2)CC1 | -18.2
77 | Cc1ccc(C(=O)NCCCN2CCN(CCCNC(=O)c3ccc(C)cc3)CC2)cc1 | -36.5
78 | O=[N+]([O-])c1cccc(C(=NCc2ccccc2)NO)c1 | 15.5
79 | CCOc1ccc(NC(=O)c2c3c(nc4ccccc24)CCC3)cc1 | 10.9
80 | CCOC(=O)C1(CCc2ccccc2)CCN(Cc2cc(OC)c(OC)cc2OC)CC1 | -68.1
81 | CC(NC(=O)c1ccccc1Cl)c1ccc(-n2ccnc2)cc1 (centres unmarked) | -1.53
82 | COc1ccc2nc(C)cc(N3CCC(C(N)=O)CC3)c2c1 | -2.62
83 | COc1cccc(C(=O)Nc2cccc(-c3nnc(-c4ccco4)o3)c2)c1 | -1.01
84 | O=C(Nc1ccccc1N1CCN(C(=O)c2ccc(Cl)cc2)CC1)c1cccc([N+](=O)[O-])c1 | -65.2
85 | Cc1cc2nc(-c3ccc(=O)[nH]c3)n(C)c2cc1C | 11
86 | Cc1cccn2c(=O)c3cc(C#N)c(=N)n(CCCN4CCOCC4)c3nc12 | -78.1

Source: paper PMC4336329 (PLoS ONE, 2015)
